Data on 5 molecules can be found in PubChem BioAssay (NCATS).

The structures appear in SMILES notation. Inconclusive results are not listed. Active and inactive are the calls of the source. Unless noted, calls follow the shape of the dose curve; as a rule, active = well fitted curve in the direction sought with a large enough effect; inconclusive = small, poorly fitted or top-dose-only effect, or another doubt; inactive = no such curve, though single readings can be large; an effect the other way counts as inactive or inconclusive.

The nature of experiment [1]: Quantitative high throughput screen for delayed death inhibitors of the malarial parasite plastid, 48 hour incubation (AID 488752). Also: nearly all actives have a fitted effect of over 65% in size. Also: potency is read from the fitted curve at half-maximal effect. The gist of the method: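 Luciferase-expressing P. falciparum in RBCs, 2% Hct, 0.1% parasitemia final; RPMI 1640 + 0.5% Albumax; 48 h, 37 C, 5% CO2; luminescence readout, signal drop = growth inhibition.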
Experiment [2] addresses Thioredoxin reductase 1, cytoplasmic (Rattus norvegicus) (UniProt O89049). The experiment is described as follows: qHTS Assay for Substrates of Mammalian Selenoprotein Thioredoxin Reductase 1 (TrxR1) (AID 488772).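 Also: series mostly up to about 57 µM; 0% is about no effect; a drop in NADPH fluorescence below the no-compound background marks a TrxR1 substrate.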 The essentials:
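In this dual-purpose format, potential substrates are identified from the first fluorescence read after selenite addition, not from the 8-minute delta. Rat enzyme is preincubated with NADPH and then with compound at ~22 deg C.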

For experiment [3] the target is unchanged. The experiment is described as follows: qHTS Assay for Inhibitors of Mammalian Selenoprotein Thioredoxin Reductase 1 (TrxR1) (AID 488773). Also: nearly all actives have a fitted effect of over 40% in size. Also: potency is read from the fitted curve at half-maximal effect. Conditions: Potency: inhibition. The gist of the method: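 Inhibition is scored from the loss of NADPH fluorescence between first and last reads of an 8-min kinetic run. Selenite (400 uM) was the substrate, added after 15 min compound preincubation at room temperature.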

Experiment [4] deals with Flap endonuclease 1 (Homo sapiens) (UniProt P39748). The experiment is described as follows: qHTS Validation Assay for the Inhibitors of Human Flap endonuclease 1 (FEN1) (AID 488816). Also: potency is read from the fitted curve at half-maximal effect. The essentials:
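qHTS format: compounds and 10 nM FEN1 incubated 15 min at room temperature before adding 50 nM substrate. Cleavage followed by reads at 0 and 15 min; normalized data fitted to a four-parameter Hill curve.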
(In general: In qHTS, concentration-response curves come from the screen itself.)

Experiment [5] deals with M-phase phosphoprotein 8 (Homo sapiens) (UniProt Q99549). The experiment can be described thus: qHTS Validation Assay for Inhibitors for MPP8 Chromodomain Interactions with Methylated Histone Tails (AID 488949). Also: top concentration of the series differs between compounds; % is scaled to controls: 0 for no effect and ±100 for the full control effect; nearly all actives have a fitted effect of over 55% in size. The gist of the method: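 MPP8 (50 nM) was preincubated with biotinylated H3(1-18)K9me3 peptide (50 nM) in PBS pH 7.4, 0.01% Tween-20 for 30 min at room temperature, then with compounds for 30 min; binding was detected by AlphaScreen.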

The target of experiment [6] is Chromobox protein homolog 1 (Homo sapiens) (UniProt P83916). The experiment can be described thus: qHTS Validation Assay for Inhibitors of HP1-beta Chromodomain Interactions with Methylated Histone Tails (AID 488953). Also: nearly all actives have a fitted effect of over 50% in size. Also: potency is read from the fitted curve at half-maximal effect. The essentials:
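AlphaScreen proximity readout: streptavidin donor and Ni-chelate acceptor beads, 10 ug/mL final, 30 min dark, RT. Complex of 50 nM HP1-beta and 50 nM b-H3(1-18)K9me3 formed 30 min, then compound-treated 30 min; PBS pH 7.4/0.01% Tween-20.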

The target of experiment [7] is Methanococcus maripaludis chaperonin (MmCpn) (UniProt Q6LX38). The experiment is described as follows: High-Throughput Screening for Modulators of Cytosolic Chaperonin Activity: MmCpn Primary Screen (AID 488978).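 Also: 50 nM MmCpn enzyme hydrolysing 30 µM ATP at 37 °C; 0% is about no effect.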 The essentials: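 MmCpn (50 nM final) was preincubated with compound 5 min at RT, then 30 uM ATP (final) was added and the reaction ran 10 min at 37C. ADP produced was detected by Transcreener HTRF (ex 320 nm; em 590/665 nm).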

Experiment [8] has as its target Transient receptor potential cation channel subfamily V member 1 (Homo sapiens) (UniProt Q8NER1). The experiment can be described thus: HTS Assay for Compounds that Act as Enhancers of the Vanilloid Receptor 1 (AID 488979). Also: 0% is about no effect. The essentials: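 Calcium influx kinetics via Fluo-8 (480/520 nm) in TRPV1-expressing cells, 2000/well cultured overnight at 35.5C. Compound-alone read 3 min (agonist phase), followed by EC20 capsaicin challenge for 2 min (enhancer phase).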

Experiment [9] addresses D(1A) dopamine receptor (Homo sapiens) (UniProt P21728). The experiment can be described thus: HTS Assay for Allosteric Agonists of the Human D1 Dopamine Receptor: Primary Screen for Agonists (AID 488981). Also: 0% is about no effect. The gist of the method:
(§1)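 Calcium flux in an inducible, force-coupled HEK293 Trex D1 line (overnight at 30 C): agonist mode is the 180 s kinetic read after compound; potentiator mode is the following 180 s read after dopamine at EC20.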

Experiment [10] shares this target. The experiment is described as follows: HTS Assay for Allosteric Agonists of the Human D1 Dopamine Receptor: Primary Screen for Antagonists (AID 488983).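 Also: calcium flux response to an EC80 dopamine challenge measured with no-wash dye; nearly all actives have a fitted effect of over 65% in size.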 Also: potency is read from the fitted curve at half-maximal effect. The essentials: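 Calcium flux readout, no-wash dye, inducible HEK293 T-REx D1 line (force-coupled). Compound added after 10 s baseline, 180 s kinetic read; then dopamine at EC80, further 180 s read.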
The target of experiment [11] is Thyrotropin-releasing hormone receptor (Homo sapiens) (UniProt P34981). The experiment can be described thus: qHTS for Small Molecule Agonists and Allosteric Enhancers of Human TRH Receptor: Validation Screen for Agonists (AID 493127;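 active = calcium activation more than 3 SD above the typical response in the agonist read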;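 also: intracellular calcium rise by fluo-8 fluorescence before TRH EC20 addition; 0% is about no effect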). The note with it: TRH receptor agonist cell assay; at 2 µM; stronger effect = higher value. The gist of the method:
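Read-out: intracellular calcium release measured kinetically by FDSS (fluo-8, ex 480/em 530 nm), 1 reading/s after a 10-cycle baseline. TRHR cells, 2000/well, cultured 18 h at 33.5C, dye-loaded at room temp. Compound-evoked positive calcium signal flags agonists.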

The nature of experiment [12]: Nrf2 qHTS screen for inhibitors: Validation (AID 493153; active = well fitted inhibition curve with a large enough effect in the main read-out, with a control signal flat, not every such curve was filed as active). The note with it: Potency: luciferase luminescence; viability change: measured here: cytotoxicity max response. The essentials: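 Concentration-response test in A549 ARE_Fluc reporter cells (5% FBS OPTI-MEM), compound exposure 18-24 h at 37°C, 5% CO2. Cell viability measured first by CellTiter-Fluor fluorescence; ARE-driven luciferase luminescence then measured as Nrf2 activity.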

A short description of experiment [13]: qHTS for Inhibitors of Cell Surface uPA Generation: Validation Assay (AID 493164).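 Also: RAW 264.7 macrophage cells exposed to compound for 18 h; 0% is about no effect.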 The essentials:
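Compounds are titrated over seven points (2.45 nM–38.3 uM final) onto pre-plated RAW 264.7 cells and incubated for 18 h. Retained intracellular ATP, measured with ATP-Lite, indicates blocked lethal factor entry.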

The nature of experiment [14]: Validation screen for small molecules that induce DNA re-replication in SW480 colon adenocarcinoma cells (AID 504364). Also: 0% is about no effect. The gist of the method:
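Read-out: total Hoechst intensity of nuclei by fluorescence scanning imager; hits raise the fraction of nuclei with elevated DNA content. Cells received compound for 48 hr at 37 C before a 40 min stain.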

For experiment [15], the target named is phosphoglycerate mutase (Leishmania major) (UniProt Q4Q090). The experiment can be described thus: qHTS Validation Assay to Find Inhibitors of Phosphoglycerate Mutase (AID 504548).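 Also: end-point luminescence from Kinase-GloPlus after the PGAM reaction; series mostly up to about 58 µM; % is scaled to controls: 0 for no effect and ±100 for the full control effect.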 The note with it: Potency: inhibition qHTS. The gist of the method:
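L. major PGAM (1.25nM final) was added to substrate buffer and pinned compound, incubated 45 minutes at room temperature, then Kinase-GloPlus added; luminescence read after 10 minutes. Buffer: 100 mM TEA pH 7.6, 5 mM MgCl2, 0.01% Tween-20.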

Experiment [16] deals with Ubiquitin carboxyl-terminal hydrolase 1 (Homo sapiens) (UniProt O94782). The experiment is described as follows: Inhibitors of USP1/UAF1: Pilot qHTS (AID 504865).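 Also: rhodamine fluorescence freed from ubiquitin-rhodamine substrate followed over time; top concentration of the series differs between compounds; % is scaled to controls: 0 for no effect and ±100 for the full control effect; nearly all actives have a fitted effect of over 35% in size.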 The gist of the method:
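USP1/UAF1 complex (1nM) preincubated with compound 15 min at room temperature, then Ub-Rho substrate (150nM final) added. Fluorescence read kinetically at 480/540 nm, 6 reads every 60 seconds. Buffer: 50mM HEPES pH 7.8, 0.5mM EDTA, 0.1 mg/ml BSA, 1mM TCEP, 0.01% Tween-20.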

Experiment [17] concerns the target D(1A) dopamine receptor (Homo sapiens) (UniProt P21728). The experiment is described as follows: HTS Assay for Allosteric Agonists of the Human D1 Dopamine Receptor: Primary Screen for Potentiators (AID 488982). Also: 0% is about no effect. The gist of the method:
as §1

For experiment [18], the target named is Peptidyl-prolyl cis-trans isomerase NIMA-interacting 1 (Homo sapiens) (UniProt Q13526). The experiment is described as follows: qHTS Validation Assay to Find Inhibitors of Pin1 (AID 504536; active = well fitted inhibition curve with a large enough effect in the polarisation, with a control signal flat, not every such curve was filed as active; the % refers to the polarisation;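 also: 0% = full Pin1 enzyme wells and -100% = no-enzyme wells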). The gist of the method: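 Fluorescence polarization competition: compounds (titration) displace HiFluor-488-labeled Pin1-1b peptide from Pin1 (0.3 uM final) in pH 7.5 HEPES buffer with DTT, 10 min at room temperature; %Activity normalized to no-enzyme wells, curves fitted.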

Experiment [19] concerns the target Phosphoglycerate kinase, glycosomal (Trypanosoma brucei brucei) (UniProt P07378). The experiment can be described thus: qHTS Validation Assay to Find Inhibitors of Phosphoglycerate Kinase (AID 504547).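 Also: control wells lack PGK and mark full inhibition.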 The essentials:
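Luminescence end-point (Kinase-Glo Plus, 10 min) after a 60 min room-temperature coupled reaction. GAPDH at 100nM final supplies 1,3-BPG to PGK. Buffer: 100mM TEA pH 7.6, 5mM MgCl2, 0.01% Tween-20. Wells lacking PGK served as controls.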

Experiment [20] addresses ATP-dependent 6-phosphofructokinase (Trypanosoma brucei brucei) (UniProt O15648). The experiment can be described thus: qHTS Assay to Find Inhibitors of T. brucei phosphofructokinase: hit validation (AID 492961).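 Also: luminescence reports ADP formed as PFK phosphorylates fructose-6-phosphate with ATP; series mostly up to about 51 µM; % is scaled to controls: 0 for no effect and ±100 for the full control effect.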 The gist of the method:
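ADP-Glo luminescence read-out of ADP formed by 1.25 nM PFK from 0.1 mM ATP and 0.5 mM F6P (TEA pH 8.0, 45 min, RT). Compounds titrated; activity normalized to no-enzyme and full-enzyme controls.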

Chain of D(1A) dopamine receptor (Homo sapiens) (P21728 whole entry, looked up): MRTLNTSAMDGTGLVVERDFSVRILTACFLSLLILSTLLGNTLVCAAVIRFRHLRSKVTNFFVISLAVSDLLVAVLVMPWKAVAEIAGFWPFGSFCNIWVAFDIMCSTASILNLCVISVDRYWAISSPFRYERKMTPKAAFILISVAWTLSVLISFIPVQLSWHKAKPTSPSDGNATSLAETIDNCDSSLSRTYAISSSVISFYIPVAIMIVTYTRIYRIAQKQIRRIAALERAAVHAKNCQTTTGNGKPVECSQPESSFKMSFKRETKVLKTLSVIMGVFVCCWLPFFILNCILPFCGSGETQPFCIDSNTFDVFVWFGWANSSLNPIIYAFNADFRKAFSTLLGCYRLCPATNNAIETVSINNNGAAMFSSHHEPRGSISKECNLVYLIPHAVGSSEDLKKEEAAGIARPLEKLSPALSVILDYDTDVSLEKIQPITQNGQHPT
Chain of Thyrotropin-releasing hormone receptor (Homo sapiens) (P34981 whole entry, looked up): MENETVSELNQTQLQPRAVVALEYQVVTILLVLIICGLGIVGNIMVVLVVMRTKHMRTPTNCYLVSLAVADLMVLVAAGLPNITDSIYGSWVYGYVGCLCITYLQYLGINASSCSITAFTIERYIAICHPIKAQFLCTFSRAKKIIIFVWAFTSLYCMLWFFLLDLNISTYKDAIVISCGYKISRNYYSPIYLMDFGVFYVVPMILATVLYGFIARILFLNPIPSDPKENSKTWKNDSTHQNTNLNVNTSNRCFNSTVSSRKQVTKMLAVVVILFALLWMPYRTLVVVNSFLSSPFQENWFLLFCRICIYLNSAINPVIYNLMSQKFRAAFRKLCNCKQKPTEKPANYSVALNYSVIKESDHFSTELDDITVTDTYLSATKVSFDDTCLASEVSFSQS
Chain of phosphoglycerate mutase (Leishmania major) (Q4Q090 1-553): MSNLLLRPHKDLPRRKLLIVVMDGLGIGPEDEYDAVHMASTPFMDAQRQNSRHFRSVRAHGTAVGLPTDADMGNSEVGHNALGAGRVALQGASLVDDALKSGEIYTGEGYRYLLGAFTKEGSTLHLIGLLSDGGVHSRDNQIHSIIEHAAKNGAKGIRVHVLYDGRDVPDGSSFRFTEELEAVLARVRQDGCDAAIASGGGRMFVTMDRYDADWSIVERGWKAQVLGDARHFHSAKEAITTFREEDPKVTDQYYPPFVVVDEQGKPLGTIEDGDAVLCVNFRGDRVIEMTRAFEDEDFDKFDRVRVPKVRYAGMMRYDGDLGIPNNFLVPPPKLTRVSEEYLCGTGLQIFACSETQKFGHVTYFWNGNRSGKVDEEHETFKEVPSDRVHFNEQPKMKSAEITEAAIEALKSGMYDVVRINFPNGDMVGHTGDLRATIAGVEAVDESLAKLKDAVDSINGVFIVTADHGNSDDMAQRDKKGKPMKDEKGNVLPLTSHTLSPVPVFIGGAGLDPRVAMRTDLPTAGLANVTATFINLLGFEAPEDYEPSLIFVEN
Chain of Phosphoglycerate kinase, glycosomal (Trypanosoma brucei brucei) (P07378 whole entry, looked up): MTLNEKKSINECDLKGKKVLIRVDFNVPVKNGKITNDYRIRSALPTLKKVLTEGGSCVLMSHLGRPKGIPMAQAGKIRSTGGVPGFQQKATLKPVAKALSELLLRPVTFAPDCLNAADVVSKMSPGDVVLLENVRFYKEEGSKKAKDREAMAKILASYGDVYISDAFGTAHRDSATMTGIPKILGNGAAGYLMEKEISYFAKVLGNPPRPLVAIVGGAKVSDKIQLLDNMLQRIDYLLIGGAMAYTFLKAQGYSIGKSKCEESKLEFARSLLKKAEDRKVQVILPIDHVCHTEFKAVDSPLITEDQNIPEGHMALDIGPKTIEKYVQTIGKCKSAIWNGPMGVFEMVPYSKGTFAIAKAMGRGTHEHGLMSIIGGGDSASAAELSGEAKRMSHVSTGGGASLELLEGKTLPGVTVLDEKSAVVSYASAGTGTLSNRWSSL
Chain of Flap endonuclease 1 (Homo sapiens) (P39748 whole entry, looked up): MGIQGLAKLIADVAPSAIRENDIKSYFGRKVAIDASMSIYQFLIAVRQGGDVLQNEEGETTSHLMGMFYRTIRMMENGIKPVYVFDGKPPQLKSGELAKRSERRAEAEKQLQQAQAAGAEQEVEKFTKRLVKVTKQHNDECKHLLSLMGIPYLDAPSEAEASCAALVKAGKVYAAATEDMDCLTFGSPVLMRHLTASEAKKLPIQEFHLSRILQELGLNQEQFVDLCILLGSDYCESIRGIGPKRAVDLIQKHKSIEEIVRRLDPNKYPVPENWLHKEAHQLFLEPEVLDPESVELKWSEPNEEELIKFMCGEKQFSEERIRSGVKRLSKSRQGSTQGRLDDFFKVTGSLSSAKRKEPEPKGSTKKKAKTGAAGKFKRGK
Chain of Chromobox protein homolog 1 (Homo sapiens) (P83916 whole entry, looked up): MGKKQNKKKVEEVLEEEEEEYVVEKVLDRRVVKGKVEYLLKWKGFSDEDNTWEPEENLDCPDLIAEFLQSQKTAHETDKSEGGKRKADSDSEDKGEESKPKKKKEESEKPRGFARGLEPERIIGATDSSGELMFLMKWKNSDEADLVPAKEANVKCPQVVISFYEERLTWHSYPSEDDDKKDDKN
Chain of M-phase phosphoprotein 8 (Homo sapiens) (Q99549 whole entry, looked up): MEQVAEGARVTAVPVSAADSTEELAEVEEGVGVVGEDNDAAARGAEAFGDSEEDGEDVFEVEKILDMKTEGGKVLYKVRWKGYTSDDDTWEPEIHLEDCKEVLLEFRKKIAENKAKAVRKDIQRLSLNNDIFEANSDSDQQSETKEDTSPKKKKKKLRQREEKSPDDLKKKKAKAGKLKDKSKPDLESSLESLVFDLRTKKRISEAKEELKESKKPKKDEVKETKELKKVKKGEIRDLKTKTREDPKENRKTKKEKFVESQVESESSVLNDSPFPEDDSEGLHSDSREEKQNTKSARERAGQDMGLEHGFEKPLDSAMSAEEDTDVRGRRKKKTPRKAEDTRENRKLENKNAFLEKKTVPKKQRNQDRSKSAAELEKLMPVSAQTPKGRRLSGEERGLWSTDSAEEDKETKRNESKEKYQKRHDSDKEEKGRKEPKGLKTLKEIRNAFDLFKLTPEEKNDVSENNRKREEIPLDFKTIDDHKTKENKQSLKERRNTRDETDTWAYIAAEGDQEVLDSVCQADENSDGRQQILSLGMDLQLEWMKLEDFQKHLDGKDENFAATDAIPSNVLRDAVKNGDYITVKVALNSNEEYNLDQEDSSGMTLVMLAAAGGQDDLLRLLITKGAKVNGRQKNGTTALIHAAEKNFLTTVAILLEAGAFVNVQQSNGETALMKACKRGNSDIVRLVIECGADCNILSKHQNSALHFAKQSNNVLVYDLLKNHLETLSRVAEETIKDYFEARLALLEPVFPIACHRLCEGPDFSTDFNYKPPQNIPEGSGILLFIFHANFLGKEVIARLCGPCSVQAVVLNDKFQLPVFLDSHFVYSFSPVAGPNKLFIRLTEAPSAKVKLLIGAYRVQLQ
Chain of Ubiquitin carboxyl-terminal hydrolase 1 (Homo sapiens) (O94782 whole entry, looked up): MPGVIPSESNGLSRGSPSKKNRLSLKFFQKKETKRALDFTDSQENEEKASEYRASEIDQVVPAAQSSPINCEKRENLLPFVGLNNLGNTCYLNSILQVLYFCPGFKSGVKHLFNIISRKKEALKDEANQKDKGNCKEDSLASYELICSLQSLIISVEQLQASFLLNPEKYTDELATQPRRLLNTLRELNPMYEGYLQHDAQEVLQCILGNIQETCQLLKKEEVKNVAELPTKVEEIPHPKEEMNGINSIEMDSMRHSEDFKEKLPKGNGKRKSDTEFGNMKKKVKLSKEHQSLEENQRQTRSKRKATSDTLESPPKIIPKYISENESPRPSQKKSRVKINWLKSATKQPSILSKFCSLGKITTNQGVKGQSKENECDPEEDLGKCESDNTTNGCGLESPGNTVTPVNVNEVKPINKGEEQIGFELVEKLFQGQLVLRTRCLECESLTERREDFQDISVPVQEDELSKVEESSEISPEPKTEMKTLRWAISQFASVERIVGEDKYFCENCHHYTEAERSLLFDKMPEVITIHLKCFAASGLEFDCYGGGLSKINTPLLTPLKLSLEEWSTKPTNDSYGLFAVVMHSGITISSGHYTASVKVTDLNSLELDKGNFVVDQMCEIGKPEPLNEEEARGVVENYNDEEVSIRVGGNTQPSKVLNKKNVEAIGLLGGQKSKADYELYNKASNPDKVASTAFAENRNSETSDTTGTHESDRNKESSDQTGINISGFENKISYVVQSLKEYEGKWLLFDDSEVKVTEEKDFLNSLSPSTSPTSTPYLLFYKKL
Chain of Transient receptor potential cation channel subfamily V member 1 (Homo sapiens) (Q8NER1 whole entry, looked up): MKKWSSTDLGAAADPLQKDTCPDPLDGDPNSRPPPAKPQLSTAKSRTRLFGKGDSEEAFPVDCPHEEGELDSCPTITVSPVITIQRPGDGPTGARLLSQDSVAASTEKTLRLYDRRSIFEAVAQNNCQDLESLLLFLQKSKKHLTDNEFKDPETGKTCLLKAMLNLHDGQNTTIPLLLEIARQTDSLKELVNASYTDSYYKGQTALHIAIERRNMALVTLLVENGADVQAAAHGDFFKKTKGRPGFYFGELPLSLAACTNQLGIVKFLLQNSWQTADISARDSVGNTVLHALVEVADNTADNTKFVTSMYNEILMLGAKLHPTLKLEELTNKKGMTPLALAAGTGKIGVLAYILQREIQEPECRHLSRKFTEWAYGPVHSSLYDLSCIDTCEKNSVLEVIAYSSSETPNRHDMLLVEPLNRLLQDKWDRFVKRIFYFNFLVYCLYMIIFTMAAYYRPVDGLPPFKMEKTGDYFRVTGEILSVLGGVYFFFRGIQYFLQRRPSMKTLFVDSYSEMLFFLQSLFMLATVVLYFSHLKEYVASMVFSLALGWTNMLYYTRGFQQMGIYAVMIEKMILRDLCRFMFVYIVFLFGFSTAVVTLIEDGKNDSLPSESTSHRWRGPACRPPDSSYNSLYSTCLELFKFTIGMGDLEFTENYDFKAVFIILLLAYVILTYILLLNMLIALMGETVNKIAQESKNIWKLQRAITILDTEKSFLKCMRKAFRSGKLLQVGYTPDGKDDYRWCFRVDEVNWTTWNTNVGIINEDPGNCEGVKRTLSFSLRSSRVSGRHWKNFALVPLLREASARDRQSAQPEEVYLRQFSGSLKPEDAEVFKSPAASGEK

Turning to `O=C1c2c(O)cc(O)cc2OC(c2ccc(O)c(O)c2)C1O` (centres undefined), the Potency result in experiment [1], in experiment [5], in experiment [10], in experiment [12], in experiment [14] and in experiment [15] was “inactive” in each case. The Potency entry in experiment [16] was “inactive”. For the same molecule, the call in [2], in [7], in experiment [8], in [9] and in [13] was inactive. For the same molecule, the Potency in [3] is 8440 nM (active); in experiment [4] it was 2670 nM (active); in [6], 8.4 nM (active). Further, the activation in experiment [11] was 0% (inactive). The viability change in experiment [12] was -0.133%.
As to `O=C(CCc1ccc(O)cc1)c1c(O)cc(O)cc1O`, the Potency result in experiment [1], in experiment [4], in [5], in [6], in experiment [17] and in experiment [10] was “inactive” each time. Also, the Potency result in [12], in experiment [14], in experiment [19] and in [15] was “inactive” throughout. Further, the molecule was called inactive in experiment [2], in [7], in [8], in experiment [9], in experiment [13] and in [18]. For the same molecule, the activation in [11] was 1.75% (inactive). Besides, in experiment [12], the viability change is -1.1%.
As to `CC1(C)NC(=O)N(c2ccc([N+](=O)[O-])c(C(F)(F)F)c2)C1=O`, the Potency entry in [1], in experiment [3], in [4], in experiment [5], in [6] and in experiment [17] was “inactive” throughout. Also, the Potency entry in experiment [10], in experiment [14], in experiment [19], in experiment [15] and in experiment [16] was “inactive” throughout. Besides, the call in [2], in [7], in experiment [8], in experiment [9], in experiment [13] and in experiment [18] was inactive. The activation in experiment [11] is -3.25% (inactive).
As to `COc1cc2c(cc1OC)C1CC(=O)C(CC(C)C)CN1CC2` (centres undefined), the molecule was classed as inactive in experiment [2], in [7], in experiment [9], in experiment [20], in experiment [13] and in experiment [18]. In addition, the Potency entry in experiment [3], in experiment [4], in experiment [5], in experiment [6], in experiment [17] and in experiment [10] was “inactive” throughout. Further, the Potency entry in experiment [12], in experiment [19], in experiment [15] and in [16] was “inactive” in each case. In addition, the viability change in experiment [12] was -5.87%.
Consider `NC(=NCc1ccccc1)NC(=O)c1nc(Cl)c(N)nc1N`, for which the Potency in experiment [1] is 2940 nM (active); in experiment [10], 5010 nM (active). Also, the molecule was classed as inactive in experiment [2], in experiment [7], in [8], in experiment [9], in experiment [13] and in [18]. Further, the Potency entry in experiment [3], in experiment [5], in experiment [6], in [17], in experiment [12] and in [14] was “inactive” throughout. The Potency result in experiment [19], in [15] and in [16] was “inactive” throughout. Moreover, in experiment [11], the activation was 0.438% (inactive). Besides, the viability change in experiment [12] was found to be 2.7%.
